The experiment concerns the target Solute carrier family 2, facilitated glucose transporter member 1 (Homo sapiens) (UniProt P11166). The experiment is described as follows: ST_JUDE_LEISH: Cytotoxicity at 2uM final concentration against transgenic Leishmania Mexicana promastigotes LmGLUT1 that are glucose transport deficient and complemented with the human glucose transporter GLUT1. Activity is measured by DNA content using SYBR green in vitro. The class given is functional.
Chain of Solute carrier family 2, facilitated glucose transporter member 1 (Homo sapiens) (P11166 whole entry): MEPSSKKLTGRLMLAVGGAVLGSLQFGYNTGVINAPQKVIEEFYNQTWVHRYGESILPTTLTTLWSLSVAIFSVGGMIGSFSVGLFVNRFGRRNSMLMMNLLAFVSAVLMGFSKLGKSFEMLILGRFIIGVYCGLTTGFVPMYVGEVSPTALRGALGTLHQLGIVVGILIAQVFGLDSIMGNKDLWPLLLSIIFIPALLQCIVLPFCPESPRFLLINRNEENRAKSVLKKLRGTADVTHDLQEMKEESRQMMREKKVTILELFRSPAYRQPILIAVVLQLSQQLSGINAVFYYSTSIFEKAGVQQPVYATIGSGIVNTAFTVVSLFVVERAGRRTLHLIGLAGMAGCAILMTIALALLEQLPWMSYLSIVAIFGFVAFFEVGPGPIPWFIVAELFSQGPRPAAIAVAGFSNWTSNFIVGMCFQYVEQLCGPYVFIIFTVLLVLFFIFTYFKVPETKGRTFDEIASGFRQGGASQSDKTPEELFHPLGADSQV
For `COc1ccc2nccc([C@@H](O)CN3CCC(NCc4cc5ccccc5[nH]4)CC3)c2c1`, the inhibition amounted to 17%.

Turning to `CCNC(=O)Nc1cccc(-c2ccc(-c3nc4cccc(C)c4[nH]3)s2)c1`, the inhibition came to 1.49%.

Take `O=C(Nc1ccc(-c2cccc(-c3nc4cc(F)ccc4[nH]3)c2)cc1)Nc1ccc(F)c(F)c1F`: the inhibition came out at 5.34%.

On to `Cc1cc(N)c2cc(NC(=O)c3cccc4ccccc34)ccc2n1`, for which the inhibition worked out at 0.77%. Next, `COc1cc(OC)cc(C(=O)N2CCOC(CCN3CCC(c4ccccc4)CC3)(c3ccc(Cl)c(Cl)c3)C2)c1` (stereo not given): 0.22%.

As to `COc1ccccc1N1CCN(CCCCNC(=O)c2ccc(NC(=O)c3ccc4ccccc4c3)cc2)CC1`, the inhibition was determined as 0.49%. Next, `COc1ccc(CCNC(C)Cc2ccc(C(=O)Nc3ccc(CC(C)NCCc4cccc(Cl)c4)cc3)cc2)cc1` (stereo not given): 3.92%. With `CCN(CCCN1CCCCC1)c1cc(C)nc(Nc2ccc(C)c(Cl)c2)n1`, the inhibition was 3.02%. Turning to `CCC(C)NS(=O)(=O)c1ccc2nc(Nc3ccc(C)c(Cl)c3)n(C3CCCCC3)c2c1` (stereo not given), the inhibition was 5.56%. With `NC(=O)COc1c(C2CCN(CCN3CCC(CNC(=O)c4ccc(-c5ccc(C(F)(F)F)cc5)cc4)CC3)CC2)ccc2c1CCCC2`, the inhibition was 4.85%. As for `CC(C)N1CCC(Oc2ccc(CN3CCN(C(c4ccccc4)c4ccc(Cl)cc4)CC3)cc2)CC1` (stereo not given), the inhibition stood at 6.88%. Regarding `O=C(Nc1ccc(Cl)cc1)Nc1ccc(-c2cccc(-c3nc4ccccc4[nH]3)c2)cc1`, the inhibition amounted to 1.48%.

Regarding `O=S(=O)(NCCN1CCCC1)c1ccc(-c2ccc(CNC3Cc4ccccc4C3)cc2)s1`, the inhibition is 5.8%. With `Fc1cccc(C=NN=c2cc[nH]c3ccc(C(F)(F)F)cc23)c1`, the inhibition came out at 9.27%. Next, `CC(C)C[C@@H](C(=O)Nc1ccc(Cc2ccc(NC(=O)[C@H](CC(C)C)N(C)C(=O)OC(C)(C)C)cc2)cc1)N(C)C(=O)OC(C)(C)C`: 0.03%; `Cc1cc(N[C@@H](C)C(=O)Nc2ccccc2)nc(NCCc2ccc(F)cc2)n1`: 2.77%; `O=C(Nc1cccc(-c2ccc(-c3nc4ccccc4[nH]3)cc2)c1)Nc1ccc2c(c1)OCO2`: 1.14%. For `Oc1ccc(Nc2nc(NCC3CCCO3)c3ccccc3n2)cc1` (stereo not given), the inhibition worked out at 7.56%. Next, `CC(=O)Nc1nc(C(=O)Nc2ccc(-c3cccc(-c4nc5cc(C(F)(F)F)ccc5[nH]4)c3)cc2)cs1`: 0.32%. In the case of `CCCCCCCN1CC[C@@H](CCCc2ccnc3ccc(OC)cc23)[C@@H](CCN)C1` it was 3.03%. Consider `CCCCCN1CCC(NC(=O)c2ccc(C(=O)Nc3ccc(C(C)C)cc3)cc2)C1` (stereo not given), for which the inhibition was 1.74%. As to `CC(C)Sc1nc(-c2ccccc2)nc2c1COC(C)(C)C2`, the inhibition is -2.07%. `O=C(Cc1c[nH]cn1)Nc1cccc(-c2ccc(-c3nc4cc(C(F)(F)F)ccc4[nH]3)s2)c1`: the inhibition is -5.22%. In the case of `COc1ccc2[nH]c(C)cc(=NN=Cc3cc(OC)c(OC)cc3OC)c2c1` it was 5.42%. Next, `COc1ccccc1C1CC(c2ccc(Br)cc2)=NN1C(=O)c1ccccc1` (stereo not given): 2.83%. In the case of `CCCCCCCC/C=C\CCCCCCCC(=O)NCc1ccc(O)c(OC)c1` it was 8.15%; in that of `O=C(CCC1CCCCC1)NCCNc1cccc2ccccc12`, -0.06%. In the case of `CC1CCN(c2nc(C(=O)Nc3ccc(F)cc3C(F)(F)F)c(C(C)C)s2)CC1`, the inhibition worked out at 1.3%. Consider `CC1CCc2c(C(=O)Nc3c(F)cc(F)cc3Br)csc2C1` (stereo not given), for which the inhibition was -0.18%. In the case of `CC(=O)Nc1cccc(Nc2nccc(Nc3ccc(Oc4ccccc4)cc3)n2)c1` it was 1.64%.

In the case of `CC(=O)Nc1sc(C)c(C)c1CN1CCc2ccccc2C1`, the inhibition was -0.17%.

Regarding `Cc1nc(N)nc(N)c1-c1ccc(Br)cc1`, the inhibition was determined as 9.9%. Take `CC(C)(O)CC(C)(C)c1cc(Cl)ccc1O`: the inhibition amounted to 6.46%. In the case of `O=C(CCc1c[nH]cn1)Nc1ccc(-c2ccc(-c3nc4cc(F)ccc4[nH]3)cc2)cc1` it was 1.4%; in that of `O=C(/C=C/c1ccc(Cl)c(Cl)c1)NCCCCCN1CCCN(C(=O)Nc2ccc(F)c(F)c2)CC1`, 2.67%.

For the compound `CCOc1ccc(Nc2cc(C)nc(Nc3ccc(OCC)cc3)n2)cc1`, the inhibition was found to be 0.78%.

For the compound `O=C(NC1CC1)c1cnc(N2CCC(COc3cccc(F)c3)CC2)c(Cl)c1`, the inhibition was 1.83%. As to `CS(=O)(=O)CCNCc1ccc(-c2ccc3c(Nc4ccc(Cl)cc4F)ccnc3c2)o1`, the inhibition was found to be 2.59%. Take `CC(C)C[C@H](NC(=O)c1cc2ccccc2s1)C(=O)N[C@H]1CCN(Cc2ccc(OC[C@@H]3CCCN3C)c(Cl)c2)C1`: the inhibition came to 10.8%.

As for `COc1ccc(C2CC(c3cccs3)=NN2C(=O)CNc2ccccc2F)cc1OC` (stereo not given), the inhibition came to 2.69%.

In general, inhibition refers to the drop in the measured response relative to a control, in per cent.

The values are drawn from ChEMBL document CHEMBL3433997, “St. Jude Leishmania screening dataset” (2016).
